# KCNQ2 pot: potentiators of rat KCNQ2 potassium channel. O88943. CHO-K1 KCNQ2, FluxOR thallium flux fluorescence; stronger effect = higher value. B-score at 10 µM. 310,000 compounds, 0.54% hits;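 active means fluorescence ratio B-score at least 3 SD of library B-scores, with initial fluorescence B-score within 3 of them, cut at about 5.3 in these data; same plate scores as AID 2156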;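 further: B-score of peak minus minimum over baseline fluorescence ratio after K+ and Tl+ stimulus; positive B-score means potentiation of KCNQ2 with more thallium influx and brighter signal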
# Target sequence (O88943 whole entry, looked up): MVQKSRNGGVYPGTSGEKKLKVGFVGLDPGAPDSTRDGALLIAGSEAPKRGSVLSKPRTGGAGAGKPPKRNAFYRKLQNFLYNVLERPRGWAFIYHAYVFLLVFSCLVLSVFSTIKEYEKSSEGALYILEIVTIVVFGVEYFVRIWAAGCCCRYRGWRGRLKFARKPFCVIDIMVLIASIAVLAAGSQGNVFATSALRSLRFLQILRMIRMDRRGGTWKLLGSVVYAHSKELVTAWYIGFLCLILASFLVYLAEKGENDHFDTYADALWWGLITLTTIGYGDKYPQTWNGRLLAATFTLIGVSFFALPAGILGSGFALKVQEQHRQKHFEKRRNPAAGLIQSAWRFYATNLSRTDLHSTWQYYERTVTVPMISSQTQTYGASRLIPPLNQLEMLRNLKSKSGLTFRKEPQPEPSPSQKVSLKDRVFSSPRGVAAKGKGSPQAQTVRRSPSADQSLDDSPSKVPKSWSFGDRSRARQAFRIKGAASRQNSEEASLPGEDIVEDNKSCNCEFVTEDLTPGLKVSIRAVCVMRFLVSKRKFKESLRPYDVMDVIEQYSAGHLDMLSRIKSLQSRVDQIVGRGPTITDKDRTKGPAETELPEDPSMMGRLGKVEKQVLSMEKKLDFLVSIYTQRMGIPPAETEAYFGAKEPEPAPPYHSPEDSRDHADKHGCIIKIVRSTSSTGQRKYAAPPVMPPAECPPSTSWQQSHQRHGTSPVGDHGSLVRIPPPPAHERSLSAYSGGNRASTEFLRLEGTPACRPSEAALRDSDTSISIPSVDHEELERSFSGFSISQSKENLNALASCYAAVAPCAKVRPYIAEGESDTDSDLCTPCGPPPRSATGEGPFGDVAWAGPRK
# KCNQ2 inh: blocks the rat KCNQ2 potassium channel; CHO-K1 KCNQ2, FluxOR thallium flux, 20 min; stronger effect = lower value; O88943; 310,000 compounds, 1.1% hits; B-score at 10 µM; AID 2156;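 active means fluorescence ratio B-score at most minus 3 library SDs, with starting brightness B-score within 2 library SDs, cut at about -5.5 in these data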
# An asterisk follows results filed as active; i = inactive; nt = no result given. In the library only some 1.6% were active in any assay of this set; here they are far more common.
SMILES,KCNQ2 pot,KCNQ2 inh
Cc1ccc(-c2nc(-c3ccncc3)no2)cc1,0.06,i
CC(=O)c1nn(-c2ccc(C(F)(F)F)cc2)c(=O)[nH]c1=O,0.95,i
Cc1ccc(CCNC(=O)Cc2ccc(NC3=NC4CS(=O)(=O)CC4S3)cc2)cc1 (centres undefined),nt,i
CC1CCC2(CC1)NC(=O)N(CC(=O)Nc1ccc3c(c1)OCCO3)C2=O (centres undefined),nt,i
CCOC(=O)N1CCN(Cc2cc(Cl)c3cccnc3c2O)CC1,14.8*,i
O=S(=O)(c1cccc(COc2c(Cl)cccc2Cl)c1)N1CCOCC1,nt,i
CC1(O)c2ccccc2C(=O)N1Cc1ccccc1 (centres undefined),0.05,i
Cc1ccc(-c2cc(-c3ccc(Cl)cc3)c(C#N)c(N)n2)o1,-6.79,-6.79*
COc1ccc(Cl)cc1NS(=O)(=O)c1c(C)[nH]c(C)c1C(=O)N1CCCCC1,0.13,i
CC1CCCN(c2ccc(C(=O)NCc3ccc4c(c3)OCO4)cc2[N+](=O)[O-])C1 (centres undefined),8.28*,i
COc1ccc(NC(=O)CSCC(=O)Nc2cc(Cl)ccc2N2CCOCC2)cc1,4.65,i
O=C(CN(C(=O)c1csnn1)c1ccccc1F)NC1CCCCC1,0.11,i
O=C(NCC1(c2ccccc2)CCCC1)C1(c2ccccc2)CCCC1,-7.04,-7.04*
Cc1ccc(C(=O)O)cc1NC(=O)CSc1ncnc2sc3c(c12)CCC3,0.04,i
Cc1ccccc1CNC(=O)CCC(=O)N1CCOc2ccc(Cl)cc21,nt,i
COCCCn1c(=O)c2sccc2n2c(CCCC(=O)N(C)Cc3ccco3)nnc12,nt,i
CC1CCCN(C2(O)C(=O)Nc3ccc([N+](=O)[O-])cc32)C1 (centres undefined),nt,i
Cc1cc(C)c(OCC(=O)NCC(C)(C)N2CCOCC2)c(C)c1,0.75,i
CCOc1ccc(NC(=S)N2CCn3c(nc4ccccc43)C2)cc1,1.06,i
NC(=O)c1ccc(NC(=O)CS(=O)(=O)c2cn(CC(=O)N3CCCCC3)c3ccccc23)cc1,nt,i
CCCC(C)c1nnc(NC(=O)C2CC(=O)N(CCc3ccc(F)cc3)C2)s1 (centres undefined),1.15,i
Cc1cc(C)n(C(C[N+](=O)[O-])c2ccc(Cl)cc2)n1 (centres undefined),-10.1,-10.1*
Oc1c(Br)cc(Br)cc1C=NCc1ccc(F)cc1,11.3*,i
COc1cc(C2Sc3ccccc3NC3=C2C(=O)OC3)cc(OC)c1OC (centres undefined),nt,i
C/C(=N\NC(=O)c1ccc(NS(=O)(=O)c2cccs2)cc1)c1ccc(O)cc1O,nt,i
SMILES,KCNQ2 pot,KCNQ2 inh
N#C/C(=C\c1ccc([N+](=O)[O-])cc1)C(=O)NCCCn1ccnc1,-5.62,-5.62*
Cc1ccc(NC(=O)CCc2ccc(C)o2)c(Br)c1,4.25,i
NS(=O)(=O)c1cccc(NC(=O)c2cccnc2Oc2ccccc2)c1,nt,i
CCOC(=O)C1=C(C)n2c(s/c(=C/c3cccc([N+](=O)[O-])c3)c2=O)=NC1c1ccc(O)c(OC)c1 (centres undefined),-6.12,-6.12*
Cc1cccc(NC(=O)CC(=O)Nc2cccc(C)c2)c1,nt,i
CCn1nc(C)c(C(=O)Nc2cc(Oc3cc(C)cc(C)c3)cc([N+](=O)[O-])c2)c1C,-5.57,-5.57*
CCN(CC)S(=O)(=O)c1ccc(N2CCOCC2)c(NC(=O)COc2ccc(Cl)cc2)c1,-6.56,-6.56*
CCOC(=O)C1=C(COCCN)NC(C)=C(C(=O)OC)C1c1ccccc1Cl (centres undefined),nt,i
COc1ccc(C2=Nc3ccc(Br)cc3C(c3ccccc3)N2CC(=O)NN)cc1 (centres undefined),7.81*,i
COc1cc(OC)cc(C(=O)NCCOC23CC4CC(CC(C4)C2)C3)c1,nt,i
COc1cccc(N=C2CC(C)(C)CC(=O)/C2=C(/O)c2ccccc2)c1,nt,i
O=C(CSCc1ccc(F)cc1)NCc1ccc2c(c1)OCO2,nt,i
COc1ccc(Br)cc1CNC(=O)c1ccc2c(c1)N(C)CCS2,-6.38,-6.38*
O=C(c1ccco1)N1CCCN(Cc2nc(-c3ccc4c(c3)OCO4)no2)CC1,1.57,i
CCOc1ccccc1CNn1cnnc1,1.53,i
CCN1C(=O)[C@@H]2[C@@H](c3ccc(-c4ccc(Cl)c(Cl)c4)c(OC)c3)N3CCCC[C@@]3(C(=O)OC)[C@@H]2C1=O,nt,i
CCN(CC)c1ccc(S(=O)(=O)Nc2cc(Cl)ccc2Cl)cc1NC(=S)NC(=O)C1CCCC1,-7.07,-7.07*
CNc1ccc(Br)cc(C(=O)/C=C/c2cc(OC)ccc2OC)c1=O,nt,i
CC1Oc2cc3oc4c(O)c5c(cc4c(=O)c3c(O)c2C1(C)C)C=CC(C)(C)O5 (centres undefined),nt,i
CCN(CC)S(=O)(=O)c1cccc(C(=O)NCC2CCCCC2)c1,1.35,i
CC(C)C[C@H](NC(=O)N1CCn2c1nc1ccccc12)C(=O)NCc1ccc2c(c1)OCO2,nt,i
O=C(Nc1nnc(-c2ccc(F)cc2)o1)c1cc(Cl)sc1Cl,16.1*,i
Cc1ccc2c(c1)N(C(=O)CCC(=O)NCc1cccc(Br)c1)CC(C)O2 (centres undefined),-6.99,-6.99*
CN(CCCN1c2ccccc2CCc2ccccc21)CC(=O)c1ccc(Cl)cc1,nt,i
Cc1nn(Cc2ccc([N+](=O)[O-])cc2)c(=O)n1-c1ccccc1,0.03,i
SMILES,KCNQ2 pot,KCNQ2 inh
CCCCn1c(=N)n(CC(O)COc2ccccc2)c2ccccc21 (centres undefined),1.01,i
CCN(CC)C(=O)CSc1nc2ccccc2c(=O)n1-c1cccc(OC)c1,nt,i
CC(=O)Nc1ccc(CN2CCCC(C(=O)c3cccc(C(F)(F)F)c3)C2)cc1 (centres undefined),nt,i
COc1ccc(S(=O)(=O)N2CCOC2CNC(=O)C(=O)NCCCN2CCOCC2)cc1 (centres undefined),0.23,i
CCn1ccnc1CN(C)Cc1cn(-c2cc(C)ccc2C)nc1-c1ccccc1,-8.17,-8.17*
COc1ccc2[nH]c(CN3CCC(n4nccc4NC(=O)C4CC4)CC3)c(C)c2c1,1.34,i
Cc1nn(C)c(Oc2cccc(Cl)c2)c1C#N,nt,i
CN(C)c1ccc(C(CNC(=O)COc2ccc(Cl)cc2)N2CCCC2)cc1 (centres undefined),nt,i
COc1ccc(CC(NC(C)=O)C(=O)NC2CCN(C(=O)c3ccccc3F)CC2)cc1 (centres undefined),nt,i
COc1ccc(Cl)c2sc(N(CCN(C)C)C(=O)CCS(=O)(=O)c3ccc(C)cc3)nc12,nt,i
Cc1[nH]c(=O)[nH]c(=O)c1S(=O)(=O)Nc1cccc([N+](=O)[O-])c1C,0.01,i
CC(C)(C)n1nnnc1C(c1cccs1)N(Cc1cccnc1)Cc1ccccc1Cl (centres undefined),-6.18,-6.18*
CCc1cc2cc(C(=O)N3CCN(Cc4ccccc4)CC3)sc2s1,-5.76,-5.76*
CC[C@H]1CC2CN3CCc4c([nH]c5c([C@H]6C[C@H]7[C@H](CC)CN(C)[C@@H](Cc8c6[nH]c6ccccc86)[C@H]7C(=O)OC)c(OC)ccc45)C(C(=O)OC)(C2)C13,-7.51,-7.51*
CCN(CC)C(=O)CSc1nnc([C@@H](N)C(C)C)o1,1.27,i
O=C(COC(=O)c1ccc(Sc2ccccc2)c([N+](=O)[O-])c1)NC1CCCc2ccccc21 (centres undefined),-6.94,-6.94*
CCOC(=O)/C(=C\c1ccccc1)C(=O)c1cc(C(C)=O)c(Nc2ccccc2)s1,-8.12,-8.12*
CC1(C)OC2OC(C(=O)N/N=C/c3ccccc3F)C3OC(C)(C)OC3C2O1 (centres undefined),1.12,i

# Assay outcomes from PubChem.
